KB-3-1 cytotox – kills parental KB-3-1 adenocarcinoma cells; KB-3-1 viability, CellTiter-Glo ATP luminescence, 72 h; Potency, µM (series often up to 46.1 µM), most hits filed as cytotoxic; AID 1347075; 400,000 tested, 1.4% active; further: on the % scale 0 is the no-effect control and ±100 the full control effect; nearly all actives have a fitted effect of over 60% in size
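Parental KB-3-1 adenocarcinoma cells in phenol-red-free DMEM with 10% FBS were pin-treated with compounds at several concentrations, incubated 72 h at 37 °C, and viability read by CellTiter-Glo luminescence; concentration-effect curves were fitted after normalization.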
HepG2 tox – counter-screen for TGF-b inhibitors: cytotoxicity in HepG2 cells. 410,000 tested, 0.76% active. Potency, µM (highest dose often 46.1 µM), inactives show top-dose activity change, negative = cytotoxicity, actives largely listed as cytotoxic. HepG2 CAGA-GFP viability, ATP luminescence, 18 h
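CellTiter-Glo luminescence gave cytotoxicity after 18 hours at 37 degrees C. The cells were HepG2 CAGA-GFP in 1% FBS DMEM, stimulated with 500 pg/mL TGF-beta after compound addition. %Activity was normalised to no-cell wells (complete cell-killing) and DMSO (no toxicity), and curves were fitted and classified.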
ATXN2 expr inh – ATXN2 expression inhibition; HEK-293 ATXN2-luciferase reporter, luminescence, 24 h; Potency, µM (series often up to 57 µM), for the others: at the top dose activity change, negative = inhibition, most hits filed as inhibitors; 360,000 tested, 0.72% active; AID 1745845; further: on the % scale 0 is the no-effect control and ±100 the full control effect; nearly all actives have a fitted effect of over 55% in size
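qHTS (up to 57 uM final) was run with 24 h compound exposure of reporter cells at 37 °C. Each well was multiplexed: SteadyGlo luminescence measured ATXN2-luciferase expression after a fluorogenic Gly-Phe-AFC viability readout (25 uM final).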
TGFb inhibitor – TGF-b pathway inhibition; HepG2 CAGA-GFP TGF-b/SMAD3 reporter, GFP fluorescence, 18 h; TGF-beta stimulated, 500 pg/mL final; Potency, µM (titrated, usually from 46.1 µM), without a hit: top-dose activity, negative = inhibition, actives largely listed as inhibitors; 410,000 tested, 1.2% active; AID 588855; further: on the % scale 0 is the no-effect control and ±100 the full control effect; nearly all actives have a fitted effect of over 65% in size
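Inhibition was scored as loss of TGF-beta-induced (500 pg/mL final, 18 hours, 37 degrees C) GFP in HEPG2 cells carrying a CAGA-GFP reporter, in DMEM with 1% FBS. Well GFP was summed per cell; Activity was normalised to unstimulated and stimulated DMSO wells, then concentration-response fitting.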
ATXN viability – viability counter-screen for ATXN expression inhibitors. Potency, µM (highest dose often 56.7 µM), actives largely listed as cytotoxic. AID 651635. S2 cells (HEK-293 line with an ATXN2-luciferase reporter) viability, CellTiter-Fluor protease fluorescence, 24 h. 400,000 tested, 0.49% active; further: nearly all actives have a fitted effect of over 40% in size
KB-V1 MDR tox – KB-V1 MDR subline cytotoxicity; KB-V1 MDR cells viability, CellTiter-Glo, 72 h; Potency, µM (top dose mostly 46.1 µM), actives largely listed as cytotoxic; 400,000 tested, 3.4% active; AID 1347076; further: on the % scale 0 is the no-effect control and ±100 the full control effect; nearly all actives have a fitted effect of over 60% in size
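Following 72 h at 37 degrees C with compound, KB-V1 cell viability was read by CellTiter-Glo luminescence, medium being phenol-red-free DMEM plus 10% FBS; concentration-response parameters came from normalized, curve-fitted qHTS data.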
* = called active by the depositor; i = inactive; u = inconclusive; x = not tested or not shown. Rows were chosen to be rich in hits. Some 5.9% of all compounds tested hit in one or more screens of this group. The call rests on the fitted dose curve; in most records, active means well fitted curve in the direction sought with a large enough effect; inconclusive means small, poorly fitted or top-dose-only effect, or another doubt; inactive means no such curve, though single readings can be large; an effect the other way counts as inactive or inconclusive. Potency means the concentration at half of the fitted maximal effect.

SMILES	KB-3-1 cytotox	HepG2 tox	ATXN2 expr inh	TGFb inhibitor	ATXN viability	KB-V1 MDR tox
O=C(COc1ccccc1)NCC(=O)Nc1cccc2ccccc12	u	-16%	9%	-6%	i	18µM*
CCN(Cc1ccccc1)C(=O)Cn1c(=O)n(-c2ccc(Cl)cc2)c(=O)c2c(C)c(C)sc21	i	-1%	-11%	0%	i	i
COC(=O)[C@@H]1[C@@H](C#N)C2(c3ccccc3-c3ccccc32)N(c2ccc(Cl)cc2)N1C#N	u	-68%	10µM*	u	28µM*	u
CC(=O)Nc1ccc(S(=O)(=O)Nc2nc3ccccc3nc2N2CCCCCC2)cc1	i	-17%	2%	3%	i	i
Cc1ccc(CN2[C@H](C)[C@H](c3ccccc3)OCCS2(=O)=O)cc1	23µM*	1%	x	-24%	x	16µM*
O=C(Nc1ccccc1)c1cc2c(=O)c3ccccc3oc2nc1C(F)(F)F	i	-1%	-2%	0%	i	i
Cc1ccc(NC(=O)CSc2nc3ccccc3c(=O)n2CCCN2CCCCC2)cc1Cl	i	14µM*	u	u	u	u
COc1ccc(Cn2ccnc2SCC(=O)Nc2ccc(C)cc2C)cc1	x	-6%	x	u	x	x
COc1cccc(OC)c1OCCCc1c(C)n[nH]c1C	i	7%	-1%	8%	i	18µM*
O=C1CC(c2cc(F)cc(F)c2)c2cc3c(cc2N1)OCO3 (stereo not given)	i	-25%	-21%	1%	i	i
COc1ccc(CCc2cc(OC)c(OC)c(OC)c2)cc1	0.52µM*	-9%	-6%	u	i	2.6µM*
O=C(CN1C(=O)c2ccccc2S1(=O)=O)c1ccc2c(c1)OCCO2	i	-7%	x	-15%	i	i
COc1ccc(C2=Nn3c(nnc3-c3ccccn3)SC2)cc1	u	-5%	-18%	-15%	u	15µM*
Cc1ccc(-c2cc(C(F)F)n3ncc(C(=O)Nc4c(C)nn(Cc5ccccc5Cl)c4C)c3n2)cc1	16µM*	13%	u	0%	u	u
COc1cc(OC)cc(C(=O)N2CCN(Cc3ccc4c(c3)OCO4)CC2)c1	i	1%	-14%	-14%	i	i
CCOc1ccc(CCNc2ncnc3onc(-c4ccc(Cl)cc4)c23)cc1OCC	i	-7%	2%	u	i	i
Cc1ccc(S(=O)(=O)Nc2ccc(O)c3cccnc23)cc1	i	-161%	22µM*	u	u	i
Cc1ccc(/C=N/NC(=O)c2ccncc2)s1	i	7%	9%	0%	i	i
COc1ccc2c(C)nc(Nc3nc(C)c(C)c(=O)[nH]3)nc2c1	3.7µM*	-12%	111%	0%	i	7.3µM*
O=C(CCCn1c(=O)c2ccccc2n(Cc2cccc(Cl)c2)c1=O)NCCc1ccc(Cl)cc1	x	-23%	x	0%	x	x
CN1CCC(CNc2ccc3ncc(-c4cccc(OC(F)(F)F)c4)n3n2)CC1	x	x	24µM*	x	x	x
COc1cc(Nc2ccc(C)cc2)c([N+](=O)[O-])nc1[N+](=O)[O-]	u	-21%	1%	-28%	u	5.8µM*
COc1ccc(NC(=O)CC2CC3CCC2C3)cc1S(=O)(=O)N1CCOCC1 (stereo not given)	i	-2%	-12%	u	u	13µM*
CCN(C(=O)c1cc2c(=O)oc3ccc(C)cc3c2s1)c1cc(OC)ccc1OC	i	-15%	-7%	u	i	i
CC(=O)/C(C#N)=C1\NC(=O)C(Cc2cc(Cl)ccc2Cl)S1 (stereo not given)	15µM*	-51%	x	-26%	u	6.5µM*
SMILES	KB-3-1 cytotox	HepG2 tox	ATXN2 expr inh	TGFb inhibitor	ATXN viability	KB-V1 MDR tox
COc1ccc(/C=C/C(=O)c2c(C)nc3ccccn23)cc1	i	-5%	-5%	-16%	u	u
Cc1ccc(-c2nnc3ccc(SCC(=O)N4CCCc5ccccc54)nn23)cc1	i	2%	u	-18%	8.9µM*	16µM*
O=C(Cn1cnc2onc(-c3ccc(F)cc3)c2c1=O)N1CCN(c2ccccc2F)CC1	i	-11%	-6%	-19%	i	i
COc1ccc(NC(=O)c2c(C)oc3ccc(O)c(CN4CCCC(C)C4)c23)cc1 (stereo not given)	i	-37%	-25%	u	u	i
CCN1CCN(Cc2ccc(NC(=O)c3ccc(C)c(NC(=O)c4nccnc4N)c3)cc2C(F)(F)F)CC1	i	-118%	28µM*	u	u	i
CC(C)C(NC(=O)OCc1ccccc1)C(=O)NC(Cc1c[nH]c2ccccc12)C(=O)O (stereo not given)	u	-1%	3%	-5%	i	i
Cc1ccc(C(=O)Nc2ccc(CN3CCN(C)CC3)c(C(F)(F)F)c2)cc1C#Cc1cnc2cccnn12	x	x	19µM*	x	x	x
CCOc1ccccc1C(=O)N[C@H](C(=O)OCc1cc([N+](=O)[O-])cc2c1OCOC2)C(C)C	i	-19%	-19%	u	u	5.8µM*
O=C1/C(=C/c2cccc(Br)c2)SC(=S)N1CCC(=O)N(CCO)c1ccccc1	u	-43%	0%	u	i	i
CCCC(=O)C1=C(c2ccc(C)c(C)c2)N(C(=O)CCC)n2c(CC)nnc2S1	x	-27%	x	-16%	x	x
CC(Oc1ccccc1)C(=O)Nc1ccc(C(N)=O)cc1 (stereo not given)	i	1%	9%	-1%	i	i
CCC(C)(C)OC(=O)N[C@@H](Cc1c[nH]c2ccccc12)C(=O)N[C@@H](CCSC)C(=O)N[C@@H](CC(=O)O)C(=O)N[C@@H](Cc1ccccc1)C(N)=O	x	x	x	x	i	x
O=C(NC1CCCCC1)C(c1ccco1)N(C(=O)c1csnn1)C1CCCC1 (stereo not given)	i	-27%	0%	-26%	i	16µM*
COc1ccc(Nc2ccc3c(c2)=NC2(CCCCC2)[N+]=3[O-])cc1	15µM*	13µM*	u	3.2µM*	x	u
O=c1c2cc3c(cc2n(Cc2cccc(F)c2)c(=O)n1Cc1nc(-c2ccccc2)no1)OCO3	i	0%	7%	2%	i	i

Screens as filed in PubChem.
